{"source": "the supplement of paper PMC9402605", "note": "± gives the standard deviation of the averaged measurements.", "data": [{"tested_on": "Caenorhabditis elegans N2", "assay": "egg-laying rate relative to DMSO control (M9 buffer background) (fraction of control); higher = more egg-laying", "conditions": "60 µM, 1 h", "experimental": "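About 20 young-adult wild-type C. elegans (N2) per well in 96-well plates were exposed to 60 uM compound for 1 h at room temperature, either in M9 buffer (to find stimulators) or in 12.3 mM serotonin + 7.7 mM nicotine (NS, to find inhibitors). Eggs per worm per hour were counted by automated imaging and normalised to the mean of proximal DMSO control wells. Values average the primary screen and two retests of the worm-active (wactive) Egl modulators.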", "values": [{"smiles": "Fc1ccc(-c2cn3ccsc3n2)cc1", "note": "[wact-433]", "egg-laying rate": "3.02 ± 1.1"}, {"smiles": "c1csc(-c2cnc3ccccc3n2)c1", "note": "[wact-21]", "egg-laying rate": "4.69 ± 1.8"}, {"smiles": "Cc1ccccc1C(=O)NCCSC1CCCCC1", "note": "[wact-494]", "egg-laying rate": "1.03 ± 0.24"}, {"smiles": "O=[N+]([O-])c1ccc(-n2ccc3ccccc32)cc1", "note": "[wact-213]", "egg-laying rate": "2.13 ± 1.5"}, {"smiles": "O=[N+]([O-])c1ccc(N2CCN(CC3CC4C=CC3C4)CC2)cc1", "note": "(stereo not given) [wact-46]", "egg-laying rate": "11 ± 6.7"}, {"smiles": "CCc1ccc(-c2cn3ccsc3n2)cc1", "note": "[wact-434]", "egg-laying rate": "1.53 ± 0.93"}, {"smiles": "CCCCOC(=O)Nc1ccc([N+](=O)[O-])cc1", "note": "[wact-419]", "egg-laying rate": "2.9 ± 0.58"}, {"smiles": "O=C1CC(N2CCN(c3ccc([N+](=O)[O-])cc3)CC2)C(=O)N1c1ccccc1F", "note": "(stereo not given) [wact-56]", "egg-laying rate": "2.24 ± 0.45"}, {"smiles": "CCSc1nnc(-c2ccc(Cl)cc2Cl)o1", "note": "[wact-4]", "egg-laying rate": "4.56 ± 1.9"}, {"smiles": "Cc1ccn2cc(-c3ccc(F)cc3)nc2c1", "note": "[wact-436]", "egg-laying rate": "1.94 ± 0.73"}, {"smiles": "O=C(Nc1ccc(I)cc1)c1ccco1", "note": "[wact-27]", "egg-laying rate": "3.06 ± 1.5"}, {"smiles": "c1ccc(CSc2nnc(-c3ccccc3)o2)cc1", "note": "[wact-38]", "egg-laying rate": "8.44 ± 0.94"}, {"smiles": "O=[N+]([O-])c1ccc(N2CCc3ccccc3C2)nc1", "note": "[wact-421]", "egg-laying rate": "1.83 ± 0.59"}, {"smiles": "COc1ccc(C=Cc2ccccn2)cc1", "note": "[wact-622]", "egg-laying rate": "1.19 ± 0.28"}, {"smiles": "O=C(Nc1cccc(Cl)c1)N1CCN(c2ccc([N+](=O)[O-])cc2)CC1", "note": "[wact-31]", "egg-laying rate": "2.02 ± 0.75"}, {"smiles": "O=[N+]([O-])c1ccc(N2CCN(CC3CC=CCC3)CC2)cc1", "note": "(stereo not given) [wact-47]", "egg-laying rate": "10.6 ± 6.3"}, {"smiles": "Ic1cccc(-c2nnc(-c3ccccc3)o2)c1", "note": "[wact-51]", "egg-laying rate": "2.92 ± 1.6"}, {"smiles": "Cc1ccc(-c2cnc(-c3ccncc3)o2)cc1", "note": "[wact-23]", "egg-laying rate": "3.94 ± 1.5"}, {"smiles": "Cc1ccccc1C(=O)NCCc1ccccc1", "note": "[wact-406]", "egg-laying rate": "0.741 ± 0.36"}, {"smiles": "CCC1CCC(N2CCN(c3ccc([N+](=O)[O-])cc3)CC2)CC1", "note": "(stereo not given) [wact-6]", "egg-laying rate": "7.85 ± 2.4"}, {"smiles": "CCOc1ccc(C(=O)c2cccs2)cc1", "note": "[wact-471]", "egg-laying rate": "2.49 ± 2.2"}, {"smiles": "O=[N+]([O-])c1ccc(CSc2ccc(Cl)cc2)cc1", "note": "[wact-3]", "egg-laying rate": "2.13 ± 0.22"}, {"smiles": "Clc1ccc(-c2cn3ccsc3n2)cc1", "note": "[wact-1]", "egg-laying rate": "1.94 ± 0.54"}, {"smiles": "Brc1cccc(-c2cn3ccccc3n2)c1", "note": "[wact-435]", "egg-laying rate": "0.576 ± 0.34"}, {"smiles": "O=[N+]([O-])c1ccc(N2CCN(CC3CCCCC3)CC2)cc1", "note": "[wact-45]", "egg-laying rate": "4.22 ± 1.8"}]}]}
